POLK inh: inhibitors of human DNA polymerase kappa. AID 588579. 0.53% of 400,000 active. Potency, µM (top dose mostly 107 µM), actives largely listed as inhibitors. purified Pol kappa, fluorescent DNA synthesis assay, 10 min. Q9UBT6
Target sequence (Q9UBT6 whole entry, looked up): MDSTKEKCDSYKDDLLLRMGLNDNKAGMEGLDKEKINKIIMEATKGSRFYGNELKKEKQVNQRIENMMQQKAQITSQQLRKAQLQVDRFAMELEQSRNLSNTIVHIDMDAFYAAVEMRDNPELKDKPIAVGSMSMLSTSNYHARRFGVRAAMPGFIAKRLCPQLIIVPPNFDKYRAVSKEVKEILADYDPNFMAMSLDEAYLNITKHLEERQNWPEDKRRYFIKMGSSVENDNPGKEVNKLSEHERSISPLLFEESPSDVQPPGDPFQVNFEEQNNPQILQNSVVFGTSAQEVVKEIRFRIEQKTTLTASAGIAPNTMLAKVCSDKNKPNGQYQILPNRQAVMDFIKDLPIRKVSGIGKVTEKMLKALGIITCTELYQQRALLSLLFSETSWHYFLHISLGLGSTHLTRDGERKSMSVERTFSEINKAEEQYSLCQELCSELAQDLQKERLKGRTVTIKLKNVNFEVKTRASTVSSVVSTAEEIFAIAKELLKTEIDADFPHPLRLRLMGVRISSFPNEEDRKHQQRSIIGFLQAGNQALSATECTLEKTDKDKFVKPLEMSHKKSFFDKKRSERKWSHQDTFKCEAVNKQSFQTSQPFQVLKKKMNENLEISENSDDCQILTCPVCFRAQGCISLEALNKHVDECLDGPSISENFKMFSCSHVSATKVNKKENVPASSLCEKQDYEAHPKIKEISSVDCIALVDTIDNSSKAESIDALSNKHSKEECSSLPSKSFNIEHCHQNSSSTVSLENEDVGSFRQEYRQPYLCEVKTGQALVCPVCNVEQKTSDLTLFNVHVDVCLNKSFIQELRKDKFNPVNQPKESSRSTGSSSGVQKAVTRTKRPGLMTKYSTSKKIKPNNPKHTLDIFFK
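Enzyme at 10 nM met test compounds for 15 min at room temperature. Substrate addition (50 nM final) began the reaction, which was monitored by fluorescence at 0 and 10 min.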
POLB inh: blocks human DNA polymerase beta activity; 1.3% of 340,000 active; P06746; Potency, µM (doses to about 114 µM), usual class: inhibitors; Pol beta primer extension/strand displacement, fluorescence kinetic
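Reaction started by 50 nM substrate onto compound-treated Pol beta (10 nM, 15 min preincubation, room temperature); plates read at 0 min and 10 min. Normalized concentration-effect data fitted by four-parameter Hill equation.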
POLH inh: blocks human DNA polymerase eta activity | AID 588591 | recombinant Pol eta, fluorescent DNA replication assay | Potency, µM (series often up to 114 µM), usual class: inhibitors | 1.2% of 390,000 active
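Pol eta at 10 nM preincubated with compounds 15 min at room temperature; reaction started with fluorescent substrate (50 nM final) and read kinetically at 0 and 10 min.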
12-LOX inh: ALOX12 (human) lipoxygenase inhibition; 1.1% of 580,000 active; Potency, µM (series often up to 108 µM), actives largely listed as inhibitors; purified 12hLO, xylenol orange hydroperoxide absorbance
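Purified human 12hLO (150 nM final) in 25 mM Hepes, 0.01% Triton X-100, pH 7.0 was preincubated 15 min at room temperature with compound. Then 40 uM arachidonic acid was added, 30 min. Hydroperoxide was read by Fe-XO absorbance ratio 573/405 nm.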
Pol iota inh: blocks human DNA polymerase iota activity | Pol iota fluorescent replication assay, 10 min | AID 588590 | Potency, µM (series often up to 115 µM), actives largely listed as inhibitors | Q9UNA4 | 1% of 390,000 active
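Pol iota at 10 nM preincubated 15 min with compounds at room temperature; reaction started with fluorescent substrate, 50 nM final. Fluorescence read kinetically at 0 and 10 min; buffer-only wells as negative control.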
PI5P4K alpha inh: blocks human PI5P4K alpha kinase activity. P48426. PI5P4Kalpha enzyme, ADP-Glo luminescence, 60 min; active compounds read low. max response, %. 1.2% of 330,000 active; active means max response of -50% or lower; inconclusive means between -30% and -50%; inactive means -30% or higher; further: value at the top dose of about 77 µM
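ADP-Glo luminescence end-point after a 60 min room-temperature kinase reaction. PI5P4Kalpha and substrate in HEPES pH 7.4 buffer with EGTA, 0.1% CHAPS and 5% DMSO; ATP at 5 microM final.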
Hits are given with their value; . = inactive; ? = inconclusive; / = no result given; [ ] = dose if it differs, or a comment. A selection: hits, their analogues and other compounds. The true share with any hit is near 2.9%. Unless noted, the call rests on the fitted dose curve; in most records, active means well fitted inhibition curve with a large enough effect; inconclusive means small, poorly fitted or top-dose-only effect, or another doubt; inactive means no such curve, though single readings can be large or run the other way.

SMILES	POLK inh	POLB inh	POLH inh	12-LOX inh	Pol iota inh	PI5P4K alpha inh
N#Cc1c(N(CCO)CCO)nc(N)c2c(N)nc3c(c12)CC(=O)N3Cc1cccs1	.	.	39.8µM	/	3.55µM	?
O=C(COC(=O)Cc1cccc2ccccc12)Nc1ccccc1	/	/	/	.	/	/
COc1c2c(c(C)c3c1C(=O)OC3)O[C@@]1(C)CC[C@@]3(O)C(C)(C)OC(=O)CC[C@]3(C)[C@H]1C2	.	?	45µM	?	?	.
COC(=O)CC1C(=O)NCCN1S(=O)(=O)c1ccc(F)cc1 (configuration not stated)	/	/	/	.	/	/
O/N=C/c1cccc(Cl)c1Cl	/	/	/	.	/	/
CCOc1cc(C(c2c(C)[nH][nH]c2=O)c2c(C)[nH][nH]c2=O)ccc1OCc1ccc([N+](=O)[O-])cc1	.	.	.	?	?	.
O=C(O)c1ccc(N=N/C(=N\Nc2ccc(C(=O)O)cc2)c2ccccc2)cc1	.	/	.	.	.	-80
O=C(NC1CC1)c1ccccc1NS(=O)(=O)c1ccc(Cl)cc1C(F)(F)F	/	/	/	.	/	/
CCCCCCC(=O)N(O)C1CC(=O)N(c2ccc(Cl)cc2)C1=O (configuration not stated)	.	.	.	1.3µM	.	.
CCOC(CN=c1nc(N(C)C)ss1)OCC	.	/	.	17.8µM	.	.
Cc1nc2ccc(NC(=S)NCCCO)cc2nc1C	.	.	?	?	18µM	.
CCOC(=O)N/N=C/c1cc(OC)c(O)c(OC)c1	.	?	.	.	.	.
CN(CC(=O)Nc1ccc(F)c(F)c1F)C(=O)/C=C/c1ccco1	.	/	?	.	50µM	.
CCN(CC)C(=S)Sc1ccc([N+](=O)[O-])cc1	/	/	/	5.6µM	/	/
Cc1cc(Cl)cc2sc(=S)[nH]c12	.	/	.	11µM	.	?
O=S(=O)(N1CC=C(c2c[nH]c3cc(F)ccc23)CC1)N1CCCCCC1	/	/	/	16µM	/	/
COc1ccc(CC(=O)N2CCC(c3n[nH]c(=O)n3Cc3ccc(OC)cc3)CC2)cc1	/	/	/	.	/	/
Cc1c(NC(=O)c2ccc3c(c2)C(=O)N(Cc2ccco2)C3=O)cccc1C(=O)O	?	?	32µM	.	?	.
Cc1cc(C)c2oc(C(=O)Nc3ccc(S(=O)(=O)Nc4nccs4)cc3)cc(=O)c2c1	?	?	?	.	79µM	.
Cc1nc2cc(-c3ccccc3)nn2c(C)c1CCC(=O)Nc1ccc(F)cc1	/	/	/	.	/	/
Cc1ccc(C(=O)O)cc1NC(=S)NC(=O)c1ccc(-c2ccccc2)cc1	.	.	.	8.9µM	?	.
COP(=O)(OC)c1nc(-c2ccco2)oc1NCc1ccc(C)cc1	/	/	/	.	/	/
Cc1ccc(Nc2ccc(C(N)=O)cc2[N+](=O)[O-])cc1C	.	.	.	.	.	.
Cn1cccc1CC(=O)N/N=C\c1ccccc1	.	.	.	.	?	.
Cc1ccccc1-c1nc(-c2ccccn2)no1	.	.	.	.	.	.
SMILES	POLK inh	POLB inh	POLH inh	12-LOX inh	Pol iota inh	PI5P4K alpha inh
O=C1S/C(=C\c2ccc(O)c([N+](=O)[O-])c2)C(=O)N1c1ccccc1Cl	.	.	?	?	?	?
CCN(CC)S(=O)(=O)c1ccc(OC(C)C)c(NC(=O)c2ccc(S(=O)(=O)N(C)C)cc2)c1	/	/	/	.	/	/
O=C(COc1ccccc1F)Nc1ccc(-c2nc3ccccc3s2)cc1	.	44.7µM	.	.	.	/
O=C(CSc1nnc(-c2ccco2)o1)c1ccc[nH]1	?	14.1µM	?	?	14.1µM	-85.6
CCCc1ccc(/C=C/c2ccccc2)nc1	/	/	/	.	/	/
NC(=S)Nc1cccc(-c2n[nH]c(=S)o2)c1	.	.	.	.	.	.
O=C(Nc1ccc(-c2ccccc2)cc1)c1ccccc1	.	.	.	.	.	.
CCCCCOc1ccc(C2C(C(=O)c3ccc(C)o3)=C(O)C(=O)N2c2cc(C)on2)cc1 (configuration not stated)	.	.	.	?	.	-55
CCOC(=O)c1c(NC(=O)C2CCCCC2C(=O)O)sc2c1CCCCC2 (configuration not stated)	.	.	.	.	.	.
Cc1nnc(SCC(=O)NCc2ccccc2F)c2nn(-c3ccc(Cl)cc3)c(C)c12	.	?	?	.	71µM	/
COc1ccc2[nH]c3c(NCCC4=CCCCC4)ncnc3c2c1	.	?	?	?	.	-61
CC(=O)c1ccc(NC(=O)Cn2c(=O)c3c(ncn3C3CCCC3)n(Cc3ccccc3)c2=O)cc1	/	/	/	.	/	/
O=C1N2CCCc3cccc(c32)C12Nc1ccccc1S2 (configuration not stated)	.	.	.	25.1µM	.	.
Oc1c(Cl)cc(Cl)c2c1NCCC2	.	.	.	?	.	.
CCc1ccc(C(C)NC(=S)NCc2ccc(F)cc2)cc1 (configuration not stated)	.	.	.	45µM	.	.
Cc1ccc(NC(=O)CN2C(=O)S/C(=C\c3ccccn3)C2=O)cc1	.	.	.	.	.	.
O=C(Nc1nnc(-c2ccncc2)s1)C1CCCO1 (configuration not stated)	.	.	?	?	.	.
CCCCCC1COC(c2ccc(O)cc2)OC1 (configuration not stated)	/	/	/	.	/	/
O=C(OC(C(=O)O)C(OC(=O)c1ccccc1)C(=O)NCc1ccccc1)c1ccccc1 (configuration not stated)	.	.	.	.	89µM	/
CC(C)(C)C(=O)NC(=S)NCc1ccccc1	.	.	.	40µM	.	.
COC(=O)/C=c1/s/c(=C(\C#N)C(=O)NCc2ccco2)n(-c2ccccc2)c1=O	.	.	?	.	89µM	.
Cc1ccc2cccc(NC(=O)COc3ccc(C)c(C)c3)c2n1	/	/	/	.	/	/
Cc1[nH]n2c(=O)cc(-c3ccc(Cl)cc3)nc2c1-c1ccc(F)cc1	/	/	/	22µM	/	/
CCOc1ccc(C(=O)NC(=S)Nc2cc(C)ccn2)cc1[N+](=O)[O-]	.	31.6µM	.	.	?	.
CN(CC(=O)O)S(=O)(=O)c1cccs1	.	.	.	.	89µM	.
SMILES	POLK inh	POLB inh	POLH inh	12-LOX inh	Pol iota inh	PI5P4K alpha inh
CC(C)C(Br)C(=O)Nc1cc(Cl)ccc1Cl (configuration not stated)	/	/	/	.	/	/
Cn1c(SCc2ccc(Cl)c3cccnc23)nnc1C(F)(F)F	/	/	/	.	/	/
COc1ccccc1OCCNc1nc(-c2cccnc2)nc2ccccc12	/	/	/	.	/	/
Cc1ccc(-c2cc(C(=O)NCC(c3ccccc3)N(C)C)c3ccccc3n2)o1 (configuration not stated)	.	/	.	?	.	.
O=C(Nc1ccc(C2=NCCN2)cc1)c1ccc(Cl)c(C(=O)Nc2ccc(C3=NCCN3)cc2)c1	/	50µM	/	/	/	/
CC1=C(C(=O)OCc2ccccc2)C(c2ccc([N+](=O)[O-])cc2)NC(=O)N1CCCC(=O)O (configuration not stated)	.	.	.	.	.	-68
N[C@@H](CCC(=O)N[C@@H](CSN=O)C(=O)NCC(=O)O)C(=O)O	.	/	.	.	.	.

Screening results as filed in PubChem BioAssay.
